Laboratory results reported in the supplement of paper PMC10515830.

Assays:
Conditions in all cases: 10 µM; exposure time 6 h
[1] = tested on: Danio rerio larvae (5 dpf); test: difference in excitability vs DMSO (percentage points); higher = more excitable than DMSO
Summary of the method: (§1)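 Wild-type zebrafish larvae at 5 dpf were kept in 96-well plates and exposed for 6 h to 100 µL egg water holding library compound at a final concentration of 10 µM. From 3 h into exposure, the plates were held at 28.5 ℃ and photographed every 6 s through a 3-h programme of moving lines and 100 ms, 400Hz tones. Each behaviour was scored by Z-LaP Tracker, a DeepLabCut model, and averaged over 48 larvae per compound. Every value gives the compound mean minus the vehicle control mean, in percentage points.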

[2] = tested on: Danio rerio larvae (5 dpf); test: difference in startle response vs DMSO (percentage points); higher = stronger startle than DMSO
Summary of the method: as §1

[3] = tested on: Danio rerio larvae (5 dpf); test: difference in activity during first hour vs DMSO (percentage points); higher = more activity than DMSO
Summary of the method: as §1

[4] = tested on: Danio rerio larvae (5 dpf); test: difference in habituation to acoustic stimuli vs DMSO (percentage points); higher = more habituation than DMSO
Summary of the method: as §1

[5] = tested on: Danio rerio larvae (5 dpf); test: difference in combined optomotor response to red, green and blue moving lines vs DMSO (percentage points); higher = stronger optomotor response than DMSO
Summary of the method: as §1

Compound | difference in excitability [1] | difference in startle response [2] | difference in activity during first hour [3] | difference in habituation to acoustic stimuli [4] | difference [5]
CO[C@@H]1[C@H](N(C)C(=O)c2ccccc2)C[C@H]2O[C@]1(C)n1c3ccccc3c3c4c(c5c6ccccc6n2c5c31)C(=O)NC4 | -5.3 | -4.96 | 4.11 | 8.1 | 0.314
CC(C)OC(=O)CCC/C=C\C[C@@H]1[C@@H](CC[C@@H](O)CCc2ccccc2)[C@H](O)C[C@@H]1O [Latanoprost] | 1.84 | -0.286 | 20.8 | 3.23 | 7.08
C[C@]12CCC(=O)C=C1CC[C@@H]1[C@@H]2[C@@H](O)C[C@@]2(C)[C@H]1CC[C@]2(O)C(=O)CO [Hydrocortisone] | 1.87 | 0.52 | 14.7 | 1.82 | 9.96
CC(C)[N+](C)(CCOC(=O)C1c2ccccc2Oc2ccccc21)C(C)C [Propantheline (bromide)] | 4.4 | 5.21 | 4.15 | 4.81 | 5.08
CC(C)(C)NC(=O)[C@@H]1CN(Cc2cccnc2)CCN1C[C@@H](O)C[C@@H](Cc1ccccc1)C(=O)N[C@H]1c2ccccc2C[C@H]1O [Indinavir (sulfate)] | -11.9 | -2.27 | 1.38 | 11.2 | -0.405
CN(CCOc1ccc(CC2SC(=O)NC2=O)cc1)c1ccccn1 (stereo not given) [Rosiglitazone (maleate)] | 10.7 | -3.19 | 10.3 | -2.4 | -0.752
NCc1ccc(S(N)(=O)=O)cc1 [Mafenide] | 3.79 | 7.01 | 4.01 | 0.954 | 0.998
NC(=O)NO [Hydroxyurea] | -1.52 | 8.36 | 2.09 | 5.31 | 3.68
Nc1cccc2c1CN(C1CCC(=O)NC1=O)C2=O (stereo not given) [Lenalidomide] | -0.5 | 7.32 | 0.485 | -0.169 | 5.58
CCCCCOc1ccc(-c2ccc(-c3ccc(C(=O)N[C@H]4C[C@@H](O)[C@@H](O)NC(=O)[C@@H]5[C@@H](O)[C@@H](C)CN5C(=O)[C@H]([C@@H](C)O)NC(=O)[C@H]([C@H](O)[C@@H](O)c5ccc(O)cc5)NC(=O)[C@@H]5C[C@@H](O)CN5C(=O)[C@H]([C@@H](C)O)NC4=O)cc3)cc2)cc1 [Anidulafungin] | 9.87 | -9.61 | -17.6 | -10.4 | -18.1
Nc1ncnc2c1ncn2[C@@H]1O[C@H](CO)[C@@H](O)[C@H]1O [Adenosine] | 1.75 | 6.58 | 10 | -5.11 | 5.99
N[C@H](C(=O)O)[C@H](O)c1ccc(O)c(O)c1 [Droxidopa] | 0.975 | 0.64 | 3.89 | 5.02 | 2.12
